Experimental data reported in ChEMBL document CHEMBL1157539, “Thousands of chemical starting points for antimalarial lead identification” (Nature, 2010).

What was measured:
Assay type in all cases: functional
Plasmodium falciparum [1] = assay: GSK_TCMDC: Inhibition of Plasmodium falciparum 3D7 in whole red blood cells, using parasite LDH activity as an index of growth. Test compounds present at 2uM
Plasmodium falciparum [2] = assay: GSK_TCMDC: Inhibition of Plasmodium falciparum Dd2 in whole red blood cells, using parasite LDH activity as an index of growth. Test compounds present at 2uM
HepG2 = assay: GSK_TCMDC: Percent inhibition of human HepG2 cell line. Test compounds present at 10uM.

Row | SMILES | Inhibition (Plasmodium falciparum [1]) [%] | Inhibition (Plasmodium falciparum [2]) [%] | Inhibition (HepG2) [%]
1 | NCCc1cccc(-c2cnc3[nH]cc(-c4ccc(C(=O)O)cc4)c3c2)c1.O=C(O)C(F)(F)F | 99 | 98 | 4
2 | COCCn1c(-c2nc(-c3ccc(F)cc3)cnc2N)nc2ccccc21 | 98 | 98 | 16
3 | COc1ccc(Cn2c(N3CCN(S(=O)(=O)c4ccc(OC)cc4)CC3)nc3c2c(=O)n(CC2CC2)c(=O)n3CC2CC2)cc1 | 92 | 39 | 0
4 | O=S(=O)(c1ccc(Cl)cc1Cl)N1CCCCC(c2ccc(C(F)(F)F)cc2)=N1 | 100 | 99 | 10
5 | Cc1cc(C)cc(CC(=O)N2CCC(n3c(C)nc4ccc(C)cc43)CC2)c1 | 100 | 100 | 52
6 | CN(C)CCNC(=O)c1csc(Nc2ccc(Cl)c(Cl)c2)n1 | 100 | 100 | 4
7 | COc1ccc(CNC(=O)c2cnc3c(O)cccc3c2Nc2cccc(NC(=O)c3ccc(-c4ccccc4)cc3)c2)cc1.O=C(O)C(F)(F)F | 90 | 83 | 42
8 | OC(CNCc1cccc(Oc2ccc(Cl)cc2)c1)c1cc(C(F)(F)F)cc(C(F)(F)F)c1 (stereo not given) | 99 | 100 | 0
9 | CCCCCN1CCCC1CNS(=O)(=O)c1ccc(C(=O)Nc2cccc(C(F)(F)F)c2)cc1.O=C(O)C(F)(F)F (stereo not given) | 95 | 0 | 16
10 | N=c1c2nc(-c3c(F)cccc3Cl)[nH]c(=O)c2[nH]c(=O)n1-c1ccccc1 | 95 | 0 | 52
